The target in experiment [1] is Tyrosine-protein kinase Yes (Homo sapiens) (UniProt P07947). Briefly: qHTS for small molecule inhibitors of Yes1 kinase: Primary Screen (AID 686947). Also: nearly all actives have a fitted effect of over 60% in size. Also: potency is read from the fitted curve at half-maximal effect. Put shortly: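 ADP-Glo luminescence reports ADP formed by 4 nM Yes1 phosphorylating poly(E4Y) (0.3 mg/mL) with 0.1 mM ATP for 60 min at room temperature, following 20 min compound preincubation; normalised between DMSO wells with and without enzyme.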
(In general: qHTS replaces the single test concentration by a dilution series.)

A short description of experiment [2]: qHTS for small molecule inhibitors of Yes1 kinase: Counter Assay (AID 686950).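 Also: no kinase present so only ADP-Glo detection of a fixed ADP amount is tested; luminescence from ADP-Glo reporting ADP in a fixed ATP and ADP mixture; series mostly up to about 77 µM.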 Put shortly:
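ADP-Glo luminescence read after a 60 min room-temperature incubation of compound with an ATP/ADP mix (0.08 mM/0.02 mM) and no kinase, following a 20 min compound preincubation. Signal scaled between ATP+ADP (max) and 0.1 mM ATP-only (min) wells; Tris pH 7.5, Mg2+, DTT.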

A short description of experiment [3]: qHTS assay for environmental chemicals that activate the Aryl hydrocarbon Receptor (AhR) signaling pathway (AID 651777). Also: nearly all actives have a fitted effect of over 15% in size. The conditions noted are these: 1A2-DRE human hepatoma cells, luciferase, 24 h; hits give high values. In a few lines:
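Induction of CYP1A2 transcription through AhR is detected by luciferase in 1A2-DRE hepatoma cells. Compounds or DMSO act for 24 hr at 37 C before a 30 min One-Glo step at room temperature.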

The target in experiment [4] is Peroxisome proliferator-activated receptor alpha (Homo sapiens) (UniProt Q07869). Kind of experiment: qHTS assay for small molecule agonists of the peroxisome proliferator-activated receptor alpha (PPARalpha) signaling pathway (AID 651778). To be noted: PathHunter PPARalpha complementation, chemiluminescence, 6 h; hits give high values. The source says: National Center for Advancing Translational Sciences [NCATS]
NIH Chemical Genomics Center [NCGC]
U.S. Environmental Protection Agency [EPA]
National Institutes of Environmental Health Sciences [NIEHS]
National Toxicology Program [NTP]
The Peroxisome proliferator-activated receptors (PPARs) are lipid-activated transcription factors of the nuclear receptor superfamily with three distinct subtypes (alpha, garmma and beta/delta). All these subtypes heterodimerize with retinoid X receptor and have different physiological functions. PPARalpha is highly expressed in tissues with high rates of mitochondrial fatty acid oxidation, such as liver, heart, muscle, kidney and cells of the arterial wall. PPARalpha is a major regulator of lipid metabolism and energy homeostasis.
A cell based assay was used to identify activators of PPARalpha. The assay detects binding of a ligand to PPARalpha leading to its activation, translocation and complementation thus forming a functional enzyme capable of hydrolyzing the substrate molecule and generating chemiluminescent signal.
2,000 cells in 6 uL/well were dispensed into white wall/solid bottom 1536-well plates using a Multidrop Combi (Thermo Scientific) dispenser. […] 3 ul PathHunter detection reagent (Discoverx) was then added to each well and following 60 min incubation at room temperature, chemiluminescence was quantified on a ViewLux CCD-based plate reader.

Experiment [5] is described as follows: qHTS for Inhibitors of Ubiquitin-specific Protease USP2a Using CHOP2 as the Reporter: K633 Counterscreen (AID 652168). Also: series mostly up to about 57 µM. The source says: Homeostasis of cellular proteins is maintained through a combination of synthesis and degradation. The pathway that accounts for the majority of protein degradation is the ubiquitin-proteasomal pathway. Ubiquitin (Ub) is highly conserved in all cells and the generation of a multi-Ub chain typically targets proteins for degradation by the proteasome. However, ubiquitination is highly reversible and dynamic. Deubiquitination, the reverse process, is catalyzed through the action of enzymes referred to as isopeptidases or deubiquitinating enzymes (DUBs). This group of enzymes is collectively responsible for maintaining adequate pools of free ubiquitin and regulating the ubiquitination status of cellular proteins. The class of DUBs referred to as the ubiquitin-specific proteases (USP) family functions endoproteolytically to cleave Ub chains from a wide range of protein substrates. USP2a deubiquitinates fatty acid synthase (FASN) which has recently been identified as an emerging oncology target. To identify inhibitors of USP2a a cell-free qHTS assay was employed. To determine whether the compounds interacted with the detection system alone, the effect of compounds on the substrate of assay 2.1.3 over time was determined in a 1536-well assay. A compound that modulates the fluorescence over time would be indicative of interference with the detection system. […]

The nature of experiment [6]: qHTS for Inhibitors of Ubiquitin-specific Protease USP2a Using CHOP2 as the Reporter: Cytotox Assay (AID 652170). Also: potency is read from the fitted curve at half-maximal effect; nearly all actives have a fitted effect of over 70% in size. To be noted: HCT116 viability, CellTiter-Glo luminescence, 72 h. Put shortly: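 Cytotoxicity read as ATP luminescence (CellTiter-Glo) after 72 hr compound treatment at 37 deg C. Cells: HCT116, 600/well in DMEM plus 10% FBS. Normalization between DMSO-treated cells and cell-free wells.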

Experiment [7] deals with Ubiquitin carboxyl-terminal hydrolase 2 (Homo sapiens) (UniProt O75604). Briefly: qHTS for Inhibitors of Ubiquitin-specific Protease USP2a Using CHOP2 as the Reporter: K484 Substrate (AID 652173).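 Also: cleavage of internally quenched K48 di-ubiquitin substrate measured as rising fluorescence over time; potency is read from the fitted curve at half-maximal effect; nearly all actives have a fitted effect of over 70% in size.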 The conditions noted are these: USP2 cleavage of DiUb K48 IQF substrate, fluorescence. Put shortly: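 Kinetic fluorescence (Ex 525/Em 598) tracked cleavage of an internally quenched K48 di-ubiquitin substrate, added as a 100 nM solution. The enzyme was added as a 5 nM USP2 solution before compound pinning, with no-enzyme controls. Buffer: Tris pH 8, beta-mercaptoethanol, CHAPS.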

Several values for one entry are separate records, joined by “and”; a condition that tells them apart may be missing. Equal values may be shown once. Unmarked numbers belong to inactive results. Results filed as inconclusive are left out. A call without a number means that no potency is given here. Activity calls are given as the source filed them. Calls follow the shape of the dose curve; as a rule, active = well fitted curve in the direction sought with a large enough effect; inconclusive = small, poorly fitted or top-dose-only effect, or another doubt; inactive = no such curve, though single readings can be large; an effect the other way counts as inactive or inconclusive.

Tyrosine-protein kinase Yes (Homo sapiens), sequence (P07947 whole entry, looked up): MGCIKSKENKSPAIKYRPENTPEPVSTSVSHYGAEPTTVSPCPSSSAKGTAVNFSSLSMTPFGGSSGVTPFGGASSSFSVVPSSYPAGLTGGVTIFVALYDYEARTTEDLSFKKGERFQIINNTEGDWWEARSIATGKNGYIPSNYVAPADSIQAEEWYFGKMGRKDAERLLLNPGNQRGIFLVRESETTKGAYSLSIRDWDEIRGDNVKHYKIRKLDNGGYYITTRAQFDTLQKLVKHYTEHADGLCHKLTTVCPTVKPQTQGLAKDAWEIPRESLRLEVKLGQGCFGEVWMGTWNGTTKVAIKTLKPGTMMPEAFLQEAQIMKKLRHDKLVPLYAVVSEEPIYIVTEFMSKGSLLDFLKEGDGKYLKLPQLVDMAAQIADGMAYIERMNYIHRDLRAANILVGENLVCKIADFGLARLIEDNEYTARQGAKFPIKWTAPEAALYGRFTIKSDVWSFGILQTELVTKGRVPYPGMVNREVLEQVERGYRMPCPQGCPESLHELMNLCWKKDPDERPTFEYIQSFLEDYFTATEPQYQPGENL
Ubiquitin carboxyl-terminal hydrolase 2 (Homo sapiens), sequence (O75604 whole entry, looked up): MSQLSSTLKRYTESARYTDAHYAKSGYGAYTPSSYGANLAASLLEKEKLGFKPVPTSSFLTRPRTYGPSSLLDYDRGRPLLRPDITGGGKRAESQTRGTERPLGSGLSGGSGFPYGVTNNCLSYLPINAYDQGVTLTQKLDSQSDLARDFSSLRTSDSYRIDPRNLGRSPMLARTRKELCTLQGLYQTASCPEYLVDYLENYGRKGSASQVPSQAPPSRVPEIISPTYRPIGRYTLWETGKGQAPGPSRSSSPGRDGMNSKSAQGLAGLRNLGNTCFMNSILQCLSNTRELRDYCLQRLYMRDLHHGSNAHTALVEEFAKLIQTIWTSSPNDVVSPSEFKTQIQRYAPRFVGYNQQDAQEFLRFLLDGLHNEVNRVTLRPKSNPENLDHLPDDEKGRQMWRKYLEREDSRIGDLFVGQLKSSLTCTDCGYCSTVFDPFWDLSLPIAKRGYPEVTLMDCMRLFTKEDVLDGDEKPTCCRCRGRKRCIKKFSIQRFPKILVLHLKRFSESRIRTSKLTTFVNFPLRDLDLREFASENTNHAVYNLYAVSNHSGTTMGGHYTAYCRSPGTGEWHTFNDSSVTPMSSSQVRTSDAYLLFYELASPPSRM
Peroxisome proliferator-activated receptor alpha (Homo sapiens), sequence (Q07869 whole entry, looked up): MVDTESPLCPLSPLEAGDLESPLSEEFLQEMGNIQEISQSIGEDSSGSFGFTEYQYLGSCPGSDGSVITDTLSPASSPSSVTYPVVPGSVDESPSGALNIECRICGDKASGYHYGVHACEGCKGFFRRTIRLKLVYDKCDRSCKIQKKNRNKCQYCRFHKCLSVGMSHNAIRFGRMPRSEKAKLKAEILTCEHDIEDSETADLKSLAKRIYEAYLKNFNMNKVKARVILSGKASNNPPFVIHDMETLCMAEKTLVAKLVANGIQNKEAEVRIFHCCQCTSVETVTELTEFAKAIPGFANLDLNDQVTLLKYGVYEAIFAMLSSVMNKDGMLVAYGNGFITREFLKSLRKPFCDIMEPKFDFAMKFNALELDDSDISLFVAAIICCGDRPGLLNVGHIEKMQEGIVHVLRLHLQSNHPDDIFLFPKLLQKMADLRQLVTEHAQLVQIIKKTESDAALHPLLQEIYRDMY

On to `Cc1ccc(C(N)=O)cc1Nc1nccc(-c2cn(C(C)C)c3cnccc23)n1`, for which the Potency in experiment [1] is 0.547 µM (active). In experiment [2], the compound was classed as inactive.
In the case of `CN(C)CCCN=c1c2ccccc2n(C)c2[nH]c(=O)n(C)c(=O)c12`, the Potency entry in experiment [1] is “inactive”. Also, the compound was classed as inactive in experiment [2].
Consider `COc1cc2nccc(Oc3ccc(NC(=O)C4(C(=O)Nc5ccc(F)cc5)CC4)cc3)c2cc1OC`, for which the Potency in experiment [1] was 1.09 µM (active). In experiment [2], the result was inactive.
As for `CC(C)(C)c1cc(C(C)(C)C)c(NC(=O)c2c[nH]c3ccccc3c2=O)cc1O`, the Potency entry in experiment [1] is “inactive”. Further, the compound was called inactive in experiment [2].
As for `COc1cc(C(C)C)c2c(c1)S(=O)(=O)N(COc1cc(=O)n3cccc(OCCN4CCCCC4)c3n1)C2=O`, the Potency result in experiment [1] is “inactive”. Moreover, the compound was called inactive in experiment [2].
Regarding `CC(C)CC(=O)Nc1n[nH]c2c1CN(C(=O)C1CCN(C)CC1)C2(C)C`, the Potency in experiment [1] is 12.2 µM (active). The compound was called inactive in experiment [2].
Take `O=C(O)CCCc1c[nH]c2ccccc12`: the activation in experiment [3] is 1.2%. For the same compound, the max response in experiment [4] was -0.171%.
With `CCN(CC)CCCCNc1ncc2cc(-c3cc(OC)cc(OC)c3)c(NC(=O)NC(C)(C)C)nc2n1`, in experiment [1], the Potency is 9.72 µM (active). In addition, the compound was classed as inactive in experiment [2].
The like results for `COc1ccc(OC)c(-c2nnc3ccc(-c4ccc(OC)c(O[C@@H]5CCOC5)c4)nn23)c1` were, in that order, “inactive” and “inactive”.
For `Cn1c2cc(S(C)=O)sc2c2cnn(Cc3cccc(N)c3)c(=O)c21` (centres undefined), in experiment [1], the Potency result is “inactive”. The compound was classed as inactive in experiment [2].
For `CC(=O)OCC(=O)[C@@]1(O)[C@H](C)C[C@H]2[C@@H]3C=C(C)C4=Cc5c(cnn5-c5ccccc5)C[C@]4(C)[C@@H]3[C@@H](O)C[C@@]21C`, the Potency result in experiment [1] is “inactive”. Also, in experiment [2], the result was inactive.
In the case of `CC1=C(CO)C(=O)O[C@@H]([C@@H](C)[C@H]2CC[C@H]3[C@@H]4C[C@H]5O[C@]56[C@@H](O)C=CC(=O)[C@]6(C)[C@@H]4CC[C@]23C)C1`, in experiment [1], the Potency result is “inactive”. Besides, the compound was called inactive in experiment [2].
Consider `CC(NCc1ccc2c(c1)nc(NC(=O)c1ccc(-c3cn[nH]c3)s1)n2CC(C)(C)O)C(C)(C)C` (centres undefined), for which, in experiment [1], the Potency was 5.5 nM (active) and 0.2 nM (active). In addition, the outcome in experiment [2] was inactive.
As for `CN1CCN(c2cc(C(=O)Nc3ccc4c(c3)-c3c(c(C(N)=O)nn3-c3ccc(F)cc3)CC4)c(Cl)cn2)CC1`, in experiment [1], the Potency result was “inactive”. The compound was classed as inactive in experiment [2].
Consider `O=C(NC1CCNCC1)c1[nH]ncc1NC(=O)c1c(Cl)cccc1Cl`, for which, in experiment [1], the Potency result is “inactive”. Also, in experiment [2], the outcome was inactive.
Turning to `C1Cc2[nH]nc(-c3nn[nH]n3)c2C1`, the Potency result in experiment [1] was “inactive”. The outcome in experiment [2] was inactive.
Turning to `Cc1ccc(S(=O)(=O)Nc2cc(Cl)ccc2C(=O)Nc2nc(-c3ccccc3)cs2)cc1`, the compound was called inactive in experiment [5] and in experiment [2]. In addition, the figures for the Potency in experiment [6] and in experiment [7] were 5260 nM (active) and 1220 nM (active), respectively.
As to `C=CC(=O)Nc1cccc(Oc2nc(Nc3ccc(N4CCN(C)CC4)cc3OC)ncc2Cl)c1`, in experiment [1], the Potency was 4.87 µM (active). In experiment [2], the result was inactive.
For the compound `O=C(c1ccc(Nc2nccc(-c3cc4ccccc4s3)n2)cc1)N1CCC(N2CCCC2)CC1`, in experiment [1], the Potency was 0.0688 µM (active). For the same compound, in experiment [2], the compound was called inactive.
Consider `CCC[C@H](NC(=O)C(C#N)=Cc1cccc(Br)n1)c1ccccc1`, for which the Potency result in experiment [1] is “inactive”. The compound was classed as inactive in experiment [2].
On to `CC1(O)CC(c2nc(-c3ccc4ccc(-c5ccccc5)nc4c3)c3c(N)nccn23)C1` (centres undefined), for which, in experiment [1], the Potency was 1.73 µM (active). Besides, the result in experiment [2] was inactive.
Turning to `CC(=O)Nc1sc2c(c1-c1nc3ccccc3s1)CNC2`, the Potency result in experiment [1] is “inactive”. Moreover, the compound was called inactive in experiment [2].
`C[C@]1(CO)CN(c2cc(C(=O)Nc3ccc4c(c3)-c3c(c(C(N)=O)nn3-c3ccc(F)cc3)CC4)c(Cl)cn2)C[C@@]1(C)CO`: the Potency entry in experiment [1] is “inactive”. The result in experiment [2] was inactive.
Consider `COc1cc2c(Oc3ccc(-c4cnc(Nc5ccc(F)cc5)n(C)c4=O)cc3F)ccnc2cc1OCCCN1CCOCC1`, for which, in experiment [1], the Potency is 0.137 µM (active). For the same compound, the compound was called inactive in experiment [2].
As to `N#CCNC(=O)c1ccc(-c2ccnc(Nc3ccc(N4CCOCC4)cc3)n2)cc1`, the Potency in experiment [1] was 0.972 µM (active). Moreover, the result in experiment [2] was inactive.
For `C[C@@H]1CN(CC(=O)Nc2ccc3c(c2)Cc2cccc(-c4cc(=O)cc(N5CCOCC5)o4)c2S3)C[C@H](C)O1`, the Potency entry in experiment [1] is “inactive”. Moreover, the compound was classed as inactive in experiment [2].
Turning to `C#Cc1cccc(Nc2ncnc3cc(OC)c(OCCCCCCC(=O)NO)cc23)c1`, in experiment [1], the Potency is 1.73 µM (active). In addition, in experiment [2], the outcome was inactive.
With `COc1ccc(CC2SC(=O)NC2=O)cc1C(=O)NCc1ccc(C(F)(F)F)cc1` (centres undefined), in experiment [1], the Potency result is “inactive”. Besides, the result in experiment [2] was inactive.
`CCOc1cc2ncc(C#N)c(Nc3ccc(F)c(Cl)c3)c2cc1NC(=O)C=CCN(C)C`: the Potency in experiment [1] was 0.0434 µM (active). Also, in experiment [2], the result was inactive.
As for `CC[C@@H]1C(=O)N(C)c2cnc(Nc3ccc(C(=O)NC4CCC(N5CCN(CC6CC6)CC5)CC4)cc3OC)nc2N1C(C)C` (some centres undefined), in experiment [1], the Potency result is “inactive”. Also, in experiment [2], the result was inactive.
For `CC(C)[C@H](C(=O)Nc1ccc(C(=O)NO)cc1)c1ccccc1`, in experiment [1], the Potency result was “inactive”. Moreover, the compound was classed as inactive in experiment [2].
Take `O=C(NCCCNc1nc(Nc2cccc(NC(=O)N3CCCC3)c2)ncc1I)c1cccs1`: in experiment [1], the Potency was 1.37 µM (active) and 1.22 µM (active). Moreover, the compound was called inactive in experiment [2].
Consider `O=C(O)c1ccc2c(c1)nc(Nc1cccc(Cl)c1)c1ccncc12`, for which the Potency in experiment [1] is 0.487 µM (active). Besides, the compound was called inactive in experiment [2].
Turning to `O=C(O)[C@H](Cc1c[nH]c2ccccc12)N1C(=O)c2ccccc2C1=O`, the Potency result in experiment [1] was “inactive”. In experiment [2], the call was inactive.
With `C=C1C(=CC=C2CCCC3(C)[C@@H]([C@H](C)C=CC=CC(O)(CC)CC)CC[C@@H]23)C[C@@H](O)C[C@@H]1O` (some centres undefined), the Potency entry in experiment [1] was “inactive”. Also, in experiment [2], the outcome was inactive.
As to `Nc1ccccc1NC(=O)c1ccc(CNC(=O)OCc2cccnc2)cc1`, the Potency in experiment [1] was 15.4 µM (active). Also, in experiment [2], the result was inactive.

Values taken from PubChem BioAssay (NCATS).
